# Results taken from PubChem BioAssay AID1159580 (chemical genetic matrix, 2015).
# Out of some 5,500 compounds screened, about 2,000 (36%) were called active. Another 18% or so got no clear call; they are omitted. The list shows a part of the results. Unmarked numbers belong to inactive results. Cut-off read from the data, not from the text of the source: active = normalized growth mostly below about 0.91 (no sharp cut-off); inconclusive = no clear call, values can overlap the other calls; inactive = mostly above about 0.92.
# Assay: chemical genetic growth profiling, strain panel (AID 1159580);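 note: tested at 20 µM; growth read once vehicle control cultures reached saturation at 30 °C; 1 = growth at the plate median or of vehicle wells; lower values mean less growth of the strain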
# Details: growth OD
compound,measurement,setting,value
COc1cc(C)c2c(=O)c3c(O)cc(O)cc3oc2c1,normalized growth,"S. cerevisiae deletion strains, locus YBR021W, strain FUR4, hits give low values",0.936
same,normalized growth,"S. cerevisiae deletion strains, locus YBR229C, strain ROT2, hits give low values",0.975
same,normalized growth,"S. cerevisiae deletion strains, locus YCL029C, strain bik1, hits give low values",0.95
same,normalized growth,"S. cerevisiae deletion strains, locus YDL035C, strain GPR1, hits give low values",0.994
same,normalized growth,"S. cerevisiae deletion strains, locus YDL074C, strain BRE1, hits give low values",0.95
same,normalized growth,"S. cerevisiae deletion strains, locus YDL101C, strain DUN1, hits give low values",0.974
same,normalized growth,"S. cerevisiae deletion strains, locus YDL185W, strain tfp1, hits give low values",0.955
same,normalized growth,"S. cerevisiae deletion strains, locus YDL192W, strain arf1, hits give low values",0.891 (active)
same,normalized growth,"S. cerevisiae deletion strains, locus YDR101C, strain arx1, hits give low values",0.943
same,normalized growth,"S. cerevisiae deletion strains, locus YDR162C, strain NBP2, hits give low values",0.967
same,normalized growth,"S. cerevisiae deletion strains, locus YDR318W, strain mcm21, hits give low values",0.906 (active)
same,normalized growth,"S. cerevisiae deletion strains, locus YDR388W, hits give low values",0.941
same,normalized growth,"S. cerevisiae deletion strains, locus YDR502C, strain sam2, hits give low values",0.92 (active)
same,normalized growth,"S. cerevisiae deletion strains, locus YEL061C, strain CIN8, hits give low values",1.02
same,normalized growth,"S. cerevisiae deletion strains, locus YER110C, hits give low values",0.948
same,normalized growth,"S. cerevisiae deletion strains, locus YER167W, strain BCK2, hits give low values",0.983
same,normalized growth,"S. cerevisiae deletion strains, locus YGL078C, strain dbp3, hits give low values",0.946
same,normalized growth,"S. cerevisiae deletion strains, locus YGL086W, strain mad1, hits give low values",0.904 (active)
same,normalized growth,"S. cerevisiae deletion strains, locus YGL248W, strain PDE1, hits give low values",0.934
same,normalized growth,"S. cerevisiae deletion strains, locus YGR135W, strain pre9, hits give low values",0.93
same,normalized growth,"S. cerevisiae deletion strains, locus YGR252W, strain gcn5, hits give low values",0.764 (active)
same,normalized growth,"S. cerevisiae deletion strains, locus YHR079C, strain IRE1 (second series), hits give low values",0.925 (active)
same,normalized growth,"S. cerevisiae deletion strains, locus YHR094C, strain hxt1, hits give low values",0.961
same,normalized growth,"S. cerevisiae deletion strains, locus YHR129C, strain ARP1, hits give low values",0.995
same,normalized growth,"S. cerevisiae deletion strains, locus YHR200W, strain rpn10, hits give low values",0.904 (active)
same,normalized growth,"S. cerevisiae deletion strains, locus YIL066C, strain RNR3, hits give low values",0.986
same,normalized growth,"S. cerevisiae deletion strains, locus YIL073C, strain SPO22, hits give low values",0.923
same,normalized growth,"S. cerevisiae deletion strains, locus YIL125W, strain kgd1, hits give low values",0.957
same,normalized growth,"S. cerevisiae deletion strains, locus YIR030C, strain dcg1, hits give low values",0.953
same,normalized growth,"S. cerevisiae deletion strains, locus YJL095W, strain BCK1, hits give low values",0.829
same,normalized growth,"S. cerevisiae deletion strains, locus YJL134W, strain LCB3, hits give low values",0.981
same,normalized growth,"S. cerevisiae deletion strains, locus YJL168C, strain set2, hits give low values",0.975
same,normalized growth,"S. cerevisiae deletion strains, locus YJL187C, strain SWE1 (second series), hits give low values",0.953
same,normalized growth,"S. cerevisiae deletion strains, locus YJR043C, strain POL32, hits give low values",0.979
same,normalized growth,"S. cerevisiae deletion strains, locus YKL009W, strain mrt4, hits give low values",0.911
same,normalized growth,"S. cerevisiae deletion strains, locus YKL068W, hits give low values",0.971
same,normalized growth,"S. cerevisiae deletion strains, locus YKL085W, strain MDH1 (second series), hits give low values",0.952
same,normalized growth,"S. cerevisiae deletion strains, locus YKL085W, strain MDH1, hits give low values",0.952
same,normalized growth,"S. cerevisiae deletion strains, locus YKL190W, strain CNB1, hits give low values",1
same,normalized growth,"S. cerevisiae deletion strains, locus YKR001C, strain vps1, hits give low values",0.871 (active)
same,normalized growth,"S. cerevisiae deletion strains, locus YLR039C, strain RIC1, hits give low values",0.865
same,normalized growth,"S. cerevisiae deletion strains, locus YLR058C, strain SHM2, hits give low values",0.941
same,normalized growth,"S. cerevisiae deletion strains, locus YLR102C, strain apc9, hits give low values",0.969
same,normalized growth,"S. cerevisiae deletion strains, locus YLR262C, strain YPT6, hits give low values",0.846
same,normalized growth,"S. cerevisiae deletion strains, locus YLR268W, strain sec22, hits give low values",0.941
same,normalized growth,"S. cerevisiae deletion strains, locus YLR330W, strain CHS5, hits give low values",0.973
same,normalized growth,"S. cerevisiae deletion strains, locus YLR371W, strain rom2, hits give low values",0.936
same,normalized growth,"S. cerevisiae deletion strains, locus YLR418C, strain cdc73, hits give low values",0.815 (active)
same,normalized growth,"S. cerevisiae deletion strains, locus YML016C, strain PPZ1, hits give low values",0.974
same,normalized growth,"S. cerevisiae deletion strains, locus YML032C, strain rad52, hits give low values",0.829 (active)
same,normalized growth,"S. cerevisiae deletion strains, locus YML124C, strain tub3, hits give low values",0.967
same,normalized growth,"S. cerevisiae deletion strains, locus YMR078C, strain ctf18, hits give low values",0.954
same,normalized growth,"S. cerevisiae deletion strains, locus YMR223W, strain ubp8, hits give low values",0.884 (active)
same,normalized growth,"S. cerevisiae deletion strains, locus YMR263W, strain SAP30, hits give low values",0.979
same,normalized growth,"S. cerevisiae deletion strains, locus YMR307W, strain GAS1, hits give low values",0.752
same,normalized growth,"S. cerevisiae deletion strains, locus YNL067W, strain RPL9B, hits give low values",0.992
same,normalized growth,"S. cerevisiae deletion strains, locus YNL128W, strain TEP1, hits give low values",0.985
same,normalized growth,"S. cerevisiae deletion strains, locus YNL153C, strain GIM3, hits give low values",0.989
same,normalized growth,"S. cerevisiae deletion strains, locus YNL233W, strain BNI4, hits give low values",0.86 (active)
same,normalized growth,"S. cerevisiae deletion strains, locus YNL250W, strain rad50, hits give low values",0.889 (active)
same,normalized growth,"S. cerevisiae deletion strains, locus YNL271C, strain bni1, hits give low values",0.953
same,normalized growth,"S. cerevisiae deletion strains, locus YNL298W, strain CLA4, hits give low values",0.962
same,normalized growth,"S. cerevisiae deletion strains, locus YNL307C, strain MCK1, hits give low values",0.868 (active)
same,normalized growth,"S. cerevisiae deletion strains, locus YNR052C, strain pop2, hits give low values",0.933
same,normalized growth,"S. cerevisiae deletion strains, locus YOL012C, strain htz1",0.866
same,normalized growth,"S. cerevisiae deletion strains, locus YOL147C, strain pex11, hits give low values",0.923 (active)
same,normalized growth,"S. cerevisiae deletion strains, locus YOR061W, strain CKA2, hits give low values",0.982
same,normalized growth,"S. cerevisiae deletion strains, locus YOR069W, strain VPS5, hits give low values",0.997
same,normalized growth,"S. cerevisiae deletion strains, locus YOR136W, strain idh2, hits give low values",0.925
same,normalized growth,"S. cerevisiae deletion strains, locus YOR144C, strain elg1, hits give low values",0.954
same,normalized growth,"S. cerevisiae deletion strains, locus YOR184W, strain ser1, hits give low values",0.918
same,normalized growth,"S. cerevisiae deletion strains, locus YOR316C, strain cot1, hits give low values",0.96
same,normalized growth,"S. cerevisiae deletion strains, locus YPR119W, strain clb2, hits give low values",0.956
same,normalized growth,"S. cerevisiae deletion strains, locus YPR141C, strain kar3, hits give low values",0.958
same,normalized growth,"S. cerevisiae deletion strains, locus YPR163C, strain tif3, hits give low values",0.896 (active)
same,normalized growth,"S. cerevisiae deletion strains, locus YPR167C, strain met16, hits give low values",0.883 (active)
same,normalized growth,"S. cerevisiae deletion strains, strain wtn01, hits give low values",0.919
same,normalized growth,"S. cerevisiae strains, strain wild type, hits give low values",0.932
